Measured values as given in PubChem BioAssay AID2568 (National Center for Advancing Translational Sciences (NCATS), 2010).
Several values for one entry are separate records, joined by “and”; a condition that tells them apart may be missing. Equal values may be shown once. Records with an inconclusive call do not appear. Activity calls are given as the source filed them. The call rests on the fitted dose curve.

Target: Neuropeptide S receptor (Homo sapiens) (UniProt Q6W5P4)
Assay: Confirmation Concentration-Response Assay for Antagonists of the Neuropeptide S Receptor: cAMP Signal Transduction, SAR for Probe
Conditions: CHO-NPSR cells, cAMP TR-FRET, antagonist mode; series mostly up to 47.8 µM
Excerpt: NIH Chemical Genomics Center [NCGC] NIH Molecular Libraries Probe Production centers Network [MLPCN] MLPCN Grant: X01-DA026210-01 Assay Submitter (PI): Heilig, Markus Alexander NCGC Assay Overview: Neuropeptide S receptor (NPSR), previously known as GPR154, is a recently de-orphanized G protein coupled receptor. Its endogenous ligand is the 20 amino acids peptide Neuropeptide S (NPS). […] NPS and its receptor are found in various tissues. Specifically they are highly expressed in brain areas that have been implicated in modulation of arousal, stress and anxiety. Central administration of NPS in mice produces an unusual profile of activity by inducing wakefulness and arousal, while at the same time suppressing anxiety. Therefore, NPSR may represent a novel drug target for the treatment of sleep and anxiety disorders. To identify NPSR antagonists, we developed a cell-based cAMP assay. NPS can stimulate the production of cAMP in Chinese hamster ovary cells stably expressing NPS receptor. This change in intracellular cAMP level can be detected by a homogeneous LANCE cAMP assay based on the TR-FRET (time resolved fluorescence resonance energy transfer) between a europium-labeled cAMP tracer complex and a cAMP-specific antibody labeled with Alexa Fluor 647. The europium-labeled cAMP tracer complex is formed by the tight interaction between Biotin-cAMP (b-cAMP) and streptavidin labeled with Europium-W8044 chelate (Eu-SA). Light pulse at 320 nm excites the europium of the cAMP tracer and the energy emitted is transferred to the Alexa molecule bound to the cAMP antibody, generating a TR-FRET signal at 665 nm. Residual energy from the europium will produce a light at 620 nm. The native unlabeled cAMP from cell lysates competes with the europium-cAMP tracer for antibody binding and reversely reduces the emission signal of Alexa by interrupting FRET between the two labeled molecules. Both emission signals from the FRET donor (620 nm) and the acceptor (665 nm) can be detected by a plate reader in the TRF mode. Expression of result in fluorescence ratio (665 nm/620 nm) helps to normalize differences due to cell density and reagent dispensing. This assay was successfully optimized to a 1536-well plate format. Select compounds from the primary screen (AID 1461) were chosen for confirmation based on potency, efficacy, SAR, and activity across other assays in PubChem and at NCGC. Other compounds are analogs of active compounds from the primary screen.
NCGC Assay Protocol Summary: A Chinese hamster ovary (CHO) cell line stably expressing the NPS receptor (CHO-NPSR) was obtained from Dr. Heilig lab at NIAAA and maintained in F-12 Kaighn's media (Invitrogen, Carlsbad, CA, 21127) supplemented with 10 % FBS, 100 units/ml penicillin, 100 ug/ml streptomycin and 250 ug/ml geneticin at 37C, 5% CO2 in a humidified atmosphere. Before the assay, aliquots of cells were frozen and stored at -135C. The assay was performed in 1536-well format. Data are reported for both the ratio of the two emission wavelengths, and also for the component 'donor' channel, Em2=620. […] IC50 values were determined from concentration-response data modeled with the standard Hill equation. NPS 1536-well assay protocol: (1) Fresh or frozen CHO-NPSR cells were suspended in F-12 Kaighn's media supplemented with 10 % FBS, 100 units/ml penicillin and 100 ug/ml streptomycin. Cells were plated at 4 ul/well (1200 cells) to white, tissue culture treated 1536-well plates, and then cultured at 37C, 5 % CO2 for 16 to 30 hours. (2) Add 23 nl/well of compound in DMSO solution. The final titration for each compound was between 0.6 nM and 46 uM. (3) Add 1 ul of stimulation reagent (1X HBSS buffer, 5 mM HEPES, 0.1% BSA, 500 uM RO-201724 (Sigma-Aldrich, B8279), 1.5% Alexa 647-labeled anti-cAMP antibody (from Perkin Elmer), 100 nM NPS) (4) Incubation at 37C, 5 % CO2 for 60 min. (5) Add 1 ul/well detection reagent. […]

Chain of Neuropeptide S receptor (Homo sapiens) (Q6W5P4 whole entry, looked up): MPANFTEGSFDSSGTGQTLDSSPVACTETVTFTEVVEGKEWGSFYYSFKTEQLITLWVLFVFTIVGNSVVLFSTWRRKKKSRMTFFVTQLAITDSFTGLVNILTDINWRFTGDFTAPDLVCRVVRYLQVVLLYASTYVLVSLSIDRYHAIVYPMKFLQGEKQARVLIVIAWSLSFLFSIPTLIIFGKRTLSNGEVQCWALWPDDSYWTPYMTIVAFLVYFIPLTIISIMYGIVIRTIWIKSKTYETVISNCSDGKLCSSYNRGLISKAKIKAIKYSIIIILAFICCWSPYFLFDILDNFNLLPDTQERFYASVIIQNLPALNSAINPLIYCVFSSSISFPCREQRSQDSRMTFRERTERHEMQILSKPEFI

SMILES | Potency
S=P(c1ccccc1)(c1ccccc1)c1c(-c2ccccc2)[nH]c2ccccc12 | 31.5 µM (active)
Cc1c(P(=S)(c2ccccc2)c2ccccc2)[n+]2ccccc2n1C/C=C/c1ccccc1 | 0.387 µM (active)
Cc1c(P(=S)(c2ccccc2)c2ccccc2)c2ccccc2n1C | 31.5 µM (active)
Cc1nc2ccccn2c1P(=S)(c1ccccc1)c1ccccc1 | 25 µM (active)
Cc1[nH]c2ccccc2c1P(=S)(c1ccccc1)c1ccccc1 | 39.7 µM (active)
Cc1c(P(=S)(c2ccccc2)c2ccccc2)[n+]2ccccc2n1C | 2.23 µM (active) and 4.87 µM (active)
Cc1c(P(=S)(c2ccccc2)c2ccccc2)[n+]2ccccc2n1Cc1ccccc1 | 1.99 µM (active)
Cc1c(P(=S)(c2ccccc2)c2ccccc2)[n+]2ccccc2n1CCCc1ccccc1 | 0.772 µM (active)
S=P(c1ccccc1)(c1ccccc1)c1c[n+](Cc2ccccc2)c2ccccn12 | 9.96 µM (active)
Cc1c(P(=S)(c2ccccc2)c2ccccc2)[n+]2ccccc2n1CCc1ccccc1 | 2.5 µM (active)
Cn1c(-c2ccccc2)c(P(=S)(c2ccccc2)c2ccccc2)c2ccccc21 | inactive
